Screens from PubChem BioAssay.
Shown are actives, neighbours in structure and some others; about 1.1% of the full set was active somewhere.
NCOA2 inhibitor: inhibits human steroid receptor coactivator 2. inhibition, % at 9 µM. HEK293 GAL4-SRC2 luciferase reporter, luminescence. AID 651957. hit rate 0.17% among 370,000. Q15596;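 active means inhibition above the mean inhibition of all tested compounds plus 3 SD, set per campaign, cut at about 52% in these data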
Target sequence (Q15596 whole entry, looked up, the tested form may be a part): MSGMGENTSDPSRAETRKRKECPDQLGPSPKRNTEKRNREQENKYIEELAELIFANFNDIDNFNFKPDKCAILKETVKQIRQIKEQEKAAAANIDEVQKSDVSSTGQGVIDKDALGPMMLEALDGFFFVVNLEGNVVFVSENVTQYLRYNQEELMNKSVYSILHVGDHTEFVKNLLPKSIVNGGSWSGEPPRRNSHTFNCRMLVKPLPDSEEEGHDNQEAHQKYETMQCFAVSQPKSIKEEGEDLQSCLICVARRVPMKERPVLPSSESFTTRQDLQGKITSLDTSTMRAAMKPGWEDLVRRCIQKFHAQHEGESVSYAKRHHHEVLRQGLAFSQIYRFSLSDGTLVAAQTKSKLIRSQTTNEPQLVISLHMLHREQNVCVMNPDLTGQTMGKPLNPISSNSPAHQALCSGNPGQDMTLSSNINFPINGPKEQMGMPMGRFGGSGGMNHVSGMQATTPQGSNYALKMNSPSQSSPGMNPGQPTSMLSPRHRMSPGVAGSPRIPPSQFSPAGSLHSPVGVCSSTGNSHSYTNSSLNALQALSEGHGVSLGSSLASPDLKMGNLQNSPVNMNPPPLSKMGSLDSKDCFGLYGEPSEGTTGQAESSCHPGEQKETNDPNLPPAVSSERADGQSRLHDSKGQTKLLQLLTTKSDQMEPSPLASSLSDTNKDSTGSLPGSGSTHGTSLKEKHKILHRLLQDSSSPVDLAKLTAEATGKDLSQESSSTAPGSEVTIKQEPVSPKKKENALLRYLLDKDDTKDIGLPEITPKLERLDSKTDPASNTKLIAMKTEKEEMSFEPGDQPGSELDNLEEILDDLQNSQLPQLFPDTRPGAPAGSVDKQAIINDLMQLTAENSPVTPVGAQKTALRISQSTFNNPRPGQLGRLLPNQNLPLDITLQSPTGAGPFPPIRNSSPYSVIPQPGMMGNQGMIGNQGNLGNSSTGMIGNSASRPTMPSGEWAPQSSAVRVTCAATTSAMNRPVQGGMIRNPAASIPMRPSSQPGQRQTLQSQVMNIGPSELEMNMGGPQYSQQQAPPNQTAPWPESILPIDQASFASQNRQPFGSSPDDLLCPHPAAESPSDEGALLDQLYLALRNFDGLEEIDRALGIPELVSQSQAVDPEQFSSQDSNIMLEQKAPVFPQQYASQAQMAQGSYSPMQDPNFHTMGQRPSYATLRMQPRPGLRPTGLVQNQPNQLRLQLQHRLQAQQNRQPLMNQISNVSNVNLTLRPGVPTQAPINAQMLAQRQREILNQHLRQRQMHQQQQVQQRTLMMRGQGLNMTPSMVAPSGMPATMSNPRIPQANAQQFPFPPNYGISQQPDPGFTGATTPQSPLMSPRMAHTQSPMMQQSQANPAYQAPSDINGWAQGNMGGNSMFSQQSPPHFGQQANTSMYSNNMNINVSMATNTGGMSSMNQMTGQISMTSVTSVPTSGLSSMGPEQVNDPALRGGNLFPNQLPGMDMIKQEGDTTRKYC
GalR3 antag: blocks the human galanin receptor 3 | O60755 | HEK293 GalR3-CNG cAMP membrane potential fluorescence; galR3 body fused to GalR1 C-terminus | inhibition, % at 3 µM | hit rate 0.44% among 360,000;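 active means inhibition above the screen-wide average plus 3 SD, cut at about 13% in these data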;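 further: forskolin and galanin both at EC90 stimulate the cells; cAMP rise reported by CNG channel membrane potential dye signal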
NCOA3 inh: inhibitors of human steroid receptor coactivator 3 (SRC3). Q9Y6Q9. HEK293 GAL4-SRC3 luciferase reporter, luminescence. inhibition, % at 3.6 µM. hit rate 0.17% among 360,000;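 active means inhibition above a per-campaign cutoff, the mean of all compounds plus 3 SD, cut at about 60% in these data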;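 further: higher means less SRC3-driven luciferase light from the GAL4 reporter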
NR5A2 inv ag: suppresses constitutive activity of human LRH-1; HEK293T StAR-luciferase reporter, LRH-1 transfected, 24 h; hit rate 0.13% among 360,000; inhibition, % at 3.6 µM;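 active means inhibition above the mean inhibition of all tested compounds plus 3 SD, cut at about 73% in these data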
NR2F2 inh: inhibitors of human COUP-TFII (NR2F2). HEK293T NGFI-A luciferase reporter, luminescence. inhibition, % at 8.6 µM. hit rate 0.7% among 370,000. AID 686940;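 active means inhibition above a per-plate cutoff, mean inhibition of test wells between control levels plus 3 SD, cut at about 38% in these data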;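 further: cells cotransfected with COUP-TFII expression vector driving the NGFI-A reporter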
SRC1 inh: human NCOA1 inhibition; hit rate 0.12% among 360,000; HEK293 GAL4-SRC1 luciferase reporter, luminescence; inhibition, % at 3.6 µM; Q15788;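 active means inhibition above the campaign mean plus 3 SD, with each screening campaign given its own cutoff, cut at about 60% in these data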
GalR3 antag conf: confirmation of human galanin receptor 3 antagonists | shares compounds with GalR3 antag | HEK293 GalR3 CNG cAMP biosensor, membrane potential fluorescence; galR3 fused to GalR1 carboxy tail; challenged with forskolin and galanin at EC90 | inhibition, % at 3 µM | hit rate 59% among 1,600 | AID 652245;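 active means inhibition above the primary screen's cutoff, the mean inhibition of all screened compounds plus 3 SD, cut at about 13% in these data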
CNG parental: counter-screen for GalR3 antagonists: nonspecific agonists in parental HEK-CNG cells. shares compounds with GalR3 antag. HEK293-CNG parental cells, cAMP membrane potential fluorescence; normalised: DMSO wells 0%, forskolin wells 100%. activation, % at 3 µM. hit rate 10% among 1,600. AID 652268; in the data active means activation above about 1.3%
Large screens that a line does not name were inactive (follow-up assays come after a bar, where shown).

O=C(COC(=O)/C=C/c1cccc(F)c1)Nc1ccc2[nH]c(=O)[nH]c2c1	none
O=C(Nc1ccn(Cc2c(F)c(F)cc(F)c2F)n1)c1ccc(COc2ccccc2Cl)cc1	none (no result: NCOA2 inhibitor, GalR3 antag, NR2F2 inh)
COc1ccc(-n2c(SCC(=O)Nc3ccccc3-c3ccccc3)nnc2-c2ccccn2)cc1	none (no result: GalR3 antag, NCOA3 inh, NR5A2 inv ag, SRC1 inh)
CC(C)(C)NCC(O)Cn1cc(C=O)c2ccccc21 (stereo unspecified)	GalR3 antag 14 | GalR3 antag conf 36 | CNG parental inactive
O=C(O)CC12CC3CC(C1)CC(n1ncc(NCc4ccco4)c(Cl)c1=O)(C3)C2	GalR3 antag 15 | GalR3 antag conf inactive | CNG parental inactive
OCc1cc(C(O)CNCCCCCCOCCCCc2ccccc2)ccc1O (stereo unspecified)	GalR3 antag 19 | GalR3 antag conf 32 | CNG parental 9.1
CN1C(=O)C[C@@](C#N)(C(=O)NCC(F)(F)F)[C@H]1c1ccccc1	none (no result: GalR3 antag, NCOA3 inh, NR5A2 inv ag, SRC1 inh)
O=C(Nc1ccccc1)/C(=C/c1ccc(O)cc1)NC(=O)c1ccco1	GalR3 antag 15.1 | GalR3 antag conf inactive | CNG parental inactive
CC(C)[C@H](NS(=O)(=O)c1ccc(F)cc1F)C(=O)N1CCC[C@H]1C(=O)NCCc1ccccc1Cl	none (no result: NCOA3 inh, NR5A2 inv ag, SRC1 inh)
Cc1ccc(-c2sc(C(=O)NN)c(C)c2C#N)cc1	GalR3 antag 27 | GalR3 antag conf 25 | CNG parental inactive
Cc1cc(C)cc(N(CC(=O)NC2CCC(C)CC2)S(=O)(=O)c2cccs2)c1 (stereo unspecified)	none (no result: GalR3 antag, NCOA3 inh, NR5A2 inv ag, SRC1 inh)
COc1ccc(NC(=O)COC(=O)Cn2cnc3ccccc32)cc1	none
CCC(C)Cn1c(C)nc2ccccc21 (stereo unspecified)	none
O=C(N/N=C/c1ccc(O)c(O)c1)N/N=C/c1ccc(O)c(O)c1	GalR3 antag 13.4 | GalR3 antag conf inactive | CNG parental inactive
CC(C)OCCCNC(=O)C1CCC(CNS(=O)(=O)c2ccc(Cl)cc2)CC1 (stereo unspecified)	none
N#Cc1c(N)nc(SCc2ccncc2)c(C#N)c1-c1cccs1	GalR3 antag 75 | GalR3 antag conf 91 | CNG parental inactive
Cc1ccc(NC(=O)OCc2ccccc2S(C)=O)cc1 (stereo unspecified)	GalR3 antag 14.6 | GalR3 antag conf 28.9 | CNG parental inactive
Cc1ccccc1NC(=O)N(C)[C@H]1C[C@H]2c3[nH]c4c(-c5ccccc5)cccc4c3CCN2C[C@H]1[C@H](C)O	none (no result: GalR3 antag, NCOA3 inh, NR5A2 inv ag, SRC1 inh)
COc1ccc(C(=O)N2CCCC(N3CCN(c4ccccc4OC)CC3)C2)c(OC)n1 (stereo unspecified)	none (no result: GalR3 antag) | GalR3 antag conf inactive | CNG parental inactive
CCN1C(=O)/C(=C2/Sc3ccccc3N2CC)S/C1=N\c1ncn[nH]1	GalR3 antag 18 | GalR3 antag conf inactive | CNG parental inactive
CN(C)/C=N/c1nc2nccc(-c3cccs3)n2n1	GalR3 antag 13 | GalR3 antag conf inactive | CNG parental inactive
O=[N+]([O-])c1ccccc1-c1cc(-c2cc(Cl)ccc2O)n[nH]1	GalR3 antag 18.6 | GalR3 antag conf inactive | CNG parental inactive
CCc1ccc(C(=O)Nc2ccc(OC)c(S(=O)(=O)N3CCOCC3)c2)cc1	none
COc1ccc(OCC(=O)Nc2ccc3c(c2)nc(CCN2CCN(c4ccccn4)CC2)n3C)cc1	none
COc1ccccc1NC(=O)c1ccc(S(=O)(=O)N2CCCC2)cc1	none
COc1ccc(-n2c(C)cc(C(=O)COC(=O)Cn3cnc4ccccc43)c2C)cc1	GalR3 antag 100 | GalR3 antag conf 89 | CNG parental inactive
CCOC(=O)c1ccc(Oc2cn[nH]c2-c2ccc(O)cc2O)cc1	GalR3 antag 17.0 | GalR3 antag conf inactive | CNG parental 4.4
O=C(Nc1nc(Cc2ccccc2)c(-c2ccccc2)n1Cc1ccccc1)c1ccccc1	none (no result: GalR3 antag, NCOA3 inh, NR5A2 inv ag, SRC1 inh)
CCC(=O)N1CCc2cc(Br)c(S(=O)(=O)N3CCC(C(=O)NCCCOC(C)C)CC3)cc21	none (no result: GalR3 antag, NCOA3 inh, NR5A2 inv ag, SRC1 inh)
CCC(=O)c1ccc(OCc2ccc(C(=O)c3ccccc3)cc2)cc1	GalR3 antag 37 | GalR3 antag conf 88 | CNG parental inactive
CCOCCCNC(=O)C1CCC(CNS(=O)(=O)c2ccc(OC)cc2)CC1 (stereo unspecified)	GalR3 antag 14 | GalR3 antag conf 42 | CNG parental 1.9
Clc1ccc(-n2c(SCc3cccc4ccccc34)nnc2-c2ccccc2)cc1	none (no result: GalR3 antag, NCOA3 inh, NR5A2 inv ag, SRC1 inh)
Cc1ccc(/C=N\NC(=O)COc2ccc(C)cc2[N+](=O)[O-])cc1	GalR3 antag 12.8 | GalR3 antag conf inactive | CNG parental inactive
CC(C)CCOc1ccc(C2=NNC(=O)CC2)cc1	GalR3 antag 26 | GalR3 antag conf 15 | CNG parental inactive
NS(=O)(=O)c1ccc(CNC(=O)c2csc3c2CCCC3)cc1	GalR3 antag 27 | GalR3 antag conf 13 | CNG parental inactive
O=C(O)c1ccc(C=Nn2c(-c3ccc(F)cc3)n[nH]c2=S)cc1	none (no result: GalR3 antag, NCOA3 inh, NR5A2 inv ag, SRC1 inh)
COc1ccc2[nH]c3c(c2c1)CCN1C(=O)N([C@@H](C)C(=O)NCCc2ccc(OC)c(OC)c2)C(=O)[C@]31C	GalR3 antag 26 | GalR3 antag conf inactive | CNG parental inactive
NC(=O)c1c(N)[nH]c(C(=O)c2ccccc2)c1-c1ccccc1	none (no result: NCOA3 inh, NR5A2 inv ag, SRC1 inh)
Cc1c(C(=O)OCC(C)C)[nH]c2c1C(=O)CC(c1ccco1)C2 (stereo unspecified)	GalR3 antag 17 | GalR3 antag conf inactive | CNG parental 2.5
Cc1nonc1C(=O)N/N=C/c1ccc(O)c(O)c1	none
CCCCNS(=O)(=O)/C=C/c1ccc(F)cc1CNC(=O)OC(C)(C)C	none (no result: GalR3 antag, NCOA3 inh, NR5A2 inv ag, SRC1 inh)
CC(=O)Nc1ccc(OCC(C)CN2CCC(C(O)(c3ccccc3)c3ccccc3)CC2)cc1 (stereo unspecified)	none (no result: GalR3 antag, NCOA3 inh, NR5A2 inv ag, SRC1 inh)
COc1ccc(OC)c2[nH]c(=O)c(CCNC(C)=O)cc12	none
Cc1cc(=O)[nH]c2ccc(S(=O)(=O)NCc3ccccc3)cc12	GalR3 antag 57.0 | GalR3 antag conf 27.0 | CNG parental inactive
CN=C1SC(CC(=O)Nc2ccccc2F)C(=O)N1/N=C/c1ccc(O)c(OC)c1 (stereo unspecified)	GalR3 antag 21.8 | GalR3 antag conf 14.7 | CNG parental inactive
Cc1c(CCC(=O)NCC(=O)NCC(=O)O)c(=O)oc2cc3oc4c(c3cc12)CCCC4	none
Cc1cc(N2CCNC[C@H]2C)ccc1N1C[C@@H](C)O[C@@H](C)C1	none (no result: NCOA3 inh, NR5A2 inv ag, SRC1 inh)
